The record followed here is PubChem BioAssay (NCI).

Structures are written as SMILES. The panel holds about 79,000 compounds, 15% with a hit somewhere; the sample as a whole holds those more often. A number with no mark means an inactive call. Calls of active or inactive are those of the source. Rule as the data show it: active = growth inhibition above about 70%; inactive = the rest.

Test [1] can be described thus: NCI Yeast Anticancer Drug Screen. Data for the rad50 strain (AID 155).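 Also: 0% = growth of vehicle-only cultures of the same strain.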 The following applies: S. cerevisiae rad50 strain growth inhibition, stronger effect = higher value. An outline of the steps: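 Compounds were tested on a yeast strain with an engineered DNA damage repair alteration; the reported value is growth inhibition normalised to vehicle treatment.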
A short description of test [2]: NCI Yeast Anticancer Drug Screen. Data for the mec2-1 strain (AID 157). The following applies: S. cerevisiae mec2-1 strain, stronger effect = higher value. Summed up: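 Strain: mec2-1 (DNA repair/cell cycle alteration). Compound exposure, then growth measured; inhibition expressed relative to vehicle.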
The nature of test [3]: NCI Yeast Anticancer Drug Screen. Data for the sgs1 mgt1 strain (AID 161).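 Also: 0% = growth of cultures given vehicle only.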 Conditions: S. cerevisiae sgs1 mgt1 strain, stronger effect = higher value. Summed up: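 Read-out: growth inhibition vs vehicle controls. Cells: mutant yeast strain deficient in DNA damage repair.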
The nature of test [4]: NCI Yeast Anticancer Drug Screen. Data for the cln2 rad14 strain (AID 165).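 Also: 0% = growth equal to vehicle treated cultures.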 The following applies: S. cerevisiae cln2 rad14 strain, stronger effect = higher value. An outline of the steps: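 Compounds are applied to the cln2 rad14 yeast strain, and growth is then compared with that of vehicle-treated cultures to give inhibition.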
Test [5] is described as follows: NCI Yeast Anticancer Drug Screen. Data for the bub3 strain (AID 167). Conditions: S. cerevisiae bub3 mutant strain, stronger effect = higher value. An outline of the steps:
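Growth of a checkpoint-deficient yeast mutant is measured after compound exposure. Values represent inhibition relative to vehicle.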

Test [6] is described as follows: NCI Yeast Anticancer Drug Screen. Data for the mlh1 rad18 strain (AID 175). The following applies: S. cerevisiae mlh1 rad18 strain growth inhibition, stronger effect = higher value. An outline of the steps:
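Read-out is yeast growth inhibition, calculated against vehicle-only controls. The compound was applied to a strain engineered with DNA damage repair alterations.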

[7] abbreviates: at 5.0 µM (retest, dose inferred, filed as 0.5).
The mark [8] stands for this setting: at 50.0 µM (retest, dose inferred, filed as 5.0).

For `CCCCCCCCCCCCCCNCCN`, the growth inhibition in test [1] (setting [7]) was 23%; in test [1] (setting [8]), 29%; in test [1] (at 50.0 µM), 88.1% (active); in test [2] (setting [7]), 46%; in test [2] (setting [8]), 33%; in test [2] (at 50.0 µM), 91% (active). Besides, the growth inhibition in test [3] (setting [7]) is 53%; in test [3] (setting [8]) it was 97% (active); in test [3] (at 50.0 µM), 92.5% (active); in test [4] (setting [7]), 27%; in test [4] (setting [8]) it was 97% (active); in test [4] (at 50.0 µM) it was 88.7% (active). In addition, the growth inhibition is 84% (active) in test [5] (setting [7]); 96% (active) in test [5] (setting [8]); 89.5% (active) in test [5] (at 50.0 µM); 25% in test [6] (setting [7]); 29% in test [6] (setting [8]); 88.5% (active) in test [6] (at 50.0 µM).
Take `ClCC1CSC2(CCCCC2)O1` (stereo not given): the growth inhibition in test [1] (setting [7]) is 16%; in test [1] (setting [8]), 3%; in test [1] (at 50.0 µM), 21.5%; in test [2] (setting [7]), 10%; in test [2] (setting [8]), -16%; in test [2] (at 50.0 µM), 20.9%. The growth inhibition in test [3] (setting [7]) is 7%; in test [3] (setting [8]) it was -8%; in test [3] (at 50.0 µM), 27.1%; in test [4] (setting [7]) it was 15%; in test [4] (setting [8]) it was 32%; in test [4] (at 50.0 µM), 13.7%. The growth inhibition in test [5] (setting [7]) is -13%; in test [5] (setting [8]), -9%; in test [5] (at 50.0 µM), 31.6%; in test [6] (setting [7]), -17%; in test [6] (setting [8]), -23%; in test [6] (at 50.0 µM) it was 27.5%.
Turning to `CCCCCCCCCCOC(=O)Nc1ccc(C)c(NC(=O)OCCCCCCCCCC)c1`, the growth inhibition in test [1] (setting [7]) was 0%; in test [1] (setting [8]) it was 1%; in test [1] (at 50.0 µM), 27.4%; in test [2] (setting [7]), 1%; in test [2] (setting [8]), -3%; in test [2] (at 50.0 µM), 13.4%. Moreover, the growth inhibition in test [3] (setting [7]) was 3%; in test [3] (setting [8]), -13%; in test [3] (at 50.0 µM) it was 16.8%; in test [4] (setting [7]), 2%; in test [4] (setting [8]) it was -13%; in test [4] (at 50.0 µM), 23.1%. Further, the growth inhibition in test [5] (setting [7]) is 0%; in test [5] (setting [8]), -1%; in test [5] (at 50.0 µM), 55.2%; in test [6] (setting [7]), -1%; in test [6] (setting [8]), -3%; in test [6] (at 50.0 µM) it was 24.6%.
In the case of `COC1=C(NC(C)=O)C(=O)c2nc(-c3nc(C(=O)O)c(C)c(-c4ccc(OC)c(OC)c4O)c3N)ccc2C1=O`, the growth inhibition in test [1] (setting [7]) was 59%; in test [1] (setting [8]), 93% (active); in test [1] (at 50.0 µM), 78.4% (active); in test [2] (setting [7]) it was 28%; in test [2] (setting [8]), 79% (active); in test [2] (at 50.0 µM), 69.7%. For the same compound, the growth inhibition was 43% in test [3] (setting [7]); 92% (active) in test [3] (setting [8]); 68.7% in test [3] (at 50.0 µM); 38% in test [4] (setting [7]); 90% (active) in test [4] (setting [8]); 57.1% in test [4] (at 50.0 µM). Moreover, the growth inhibition in test [5] (setting [7]) is 15%; in test [5] (setting [8]) it was 70% (active); in test [5] (at 50.0 µM) it was 55.8%; in test [6] (setting [7]), 48%; in test [6] (setting [8]) it was 89% (active); in test [6] (at 50.0 µM), 87% (active).
For the compound `COc1ccccc1NC(=O)CSC(N)=O`, the growth inhibition was 5% in test [1] (setting [7]); 24% in test [1] (setting [8]); 71% (active) in test [1] (at 50.0 µM); 4% in test [2] (setting [7]); 42% in test [2] (setting [8]); 61.8% in test [2] (at 50.0 µM). Moreover, the growth inhibition in test [3] (setting [7]) was 3%; in test [3] (setting [8]), 24%; in test [3] (at 50.0 µM) it was 92.5% (active); in test [4] (setting [7]), 5%; in test [4] (setting [8]), 7%; in test [4] (at 50.0 µM), 58%. Further, the growth inhibition in test [5] (setting [7]) was 4%; in test [5] (setting [8]), 66%; in test [5] (at 50.0 µM), 88.2% (active); in test [6] (setting [7]), 2%; in test [6] (setting [8]) it was 21%; in test [6] (at 50.0 µM) it was 74% (active).
